The results in this text go back to PubChem BioAssay (NCATS).

Inconclusive results are not listed. Active and inactive are the calls of the source. Calls follow the shape of the dose curve; as a rule, active = well fitted cell-killing curve with a large enough effect; inconclusive = small, poorly fitted or top-dose-only effect, or effect the other way; inactive = no such curve, though single readings can be large or run the other way.
Potency is read from the fitted curve at half-maximal effect.

The test can be described thus: Viability qHTS for spleen associated tyrosine kinase inhibitor (SYKi) drug resistant MV4-11 cells (AID 1963824). Also: nearly all actives have a fitted effect of over 35% in size. The note with it: SYKi-resistant MV4-11 viability, CellTiter-Glo, 72 h; series mostly up to 45 µM. In short, it runs like this: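 SYK-inhibitor-resistant MV4-11 AML cells were seeded at 500 per well onto compound and cultured 72 hours (37 °C, 5% CO2). CellTiter-Glo was then added, and after 10 min at room temperature, luminescence gave viability.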
(In qHTS, concentration-response curves come from the screen itself.)
As for `C=C[C@@]1(C)CCC2=C([C@H]1OC(C)=O)[C@H](OC(C)=O)CC1[C@](C)(C(=O)OC)CC[C@H](OC(C)=O)[C@]21C` (stereo not given in full), the Potency entry was “inactive”.

As to `C[C@@H]1C[C@H](O[C@@H]2O[C@H](CO[C@@H]3OC[C@](O)(CO)[C@H]3O)[C@@H](O)[C@H](O)[C@H]2O)CC(C)(C)[C@H]1/C=C/[C@@H](C)O`, the Potency result is “inactive”.

Regarding `CN(C)CCOC(C)(c1ccccc1)c1ccc(Cl)cc1` (stereo not given), the Potency is 16.4 µM (active).

Take `COC1CC(=O)C23C(=O)NC(CC(C)C)C2C(C)C(C)=CC3/C=C(\C)CCC1O` (stereo not given): the Potency is 7.96 µM (active).

For the compound `CCOC(=O)CCN(C(=O)c1ccc2c(c1)nc(CNc1ccc(C(=N)N)cc1)n2C)c1ccccn1`, the Potency entry is “inactive”.

Consider `CC1C(=O)CC2C3C(O)CC(C(=O)O)C12CC3(C)C` (stereo not given), for which the Potency is 20.6 µM (active).

Turning to `COc1ccc(S(=O)(=O)N2c3ccc(Cl)cc3[C@@](O)(c3ccccc3Cl)[C@H]2C(=O)N2CCC[C@@H]2C(N)=O)cc1OC`, the Potency is 16.8 µM (active).

As to `CO[C@@H]1[C@]2(O)C(=O)N3/C=C\C(C)(C)c4[nH]c5ccccc5c4/C=C\3C(=O)N2[C@]23[C@H](CO)C(C)(C)N2c2ccccc2[C@]13O`, the Potency entry is “inactive”.

`COc1ccc(F)cc1-c1cc(NC(=O)[C@@H]2CCCNC2)ncc1Cl`: the Potency is 0.103 µM (active).

Regarding `C=C1CC[C@@H]2[C@](C)(CO)[C@H](O)CC[C@@]2(C)[C@@H]1C/C=C1/C(=O)OC[C@@H]1O`, the Potency was 3.21 µM (active).

Consider `COc1c2cc(c(O)c1OC)CCCCC(O)CCc1ccc(O)c-2c1` (stereo not given), for which the Potency was 14.3 µM (active).

On to `N#Cc1ccc(O[C@@H]2c3ccccc3C[C@H]2N2CCC[C@@H](N)C2)c(Cl)c1`, for which the Potency was 16.4 µM (active).

With `O=C(O)CCc1nccc2c1[nH]c1ccccc12`, the Potency was 23.1 µM (active).

Regarding `Cc1[nH]c(/C=C2\C(=O)Nc3cc(-c4ccccc4)ccc32)c(C)c1CCC(=O)O`, the Potency is 10.3 µM (active).

Consider `CN1CCN(C(=O)c2cc3cc(Cl)ccc3[nH]2)CC1`, for which the Potency is 8.2 µM (active).

On to `CCCCCCCCCCCCCCCCOP(=O)([O-])OCC[N+](C)(C)C`, for which the Potency is 21.1 µM (active).

On to `C=C1C(=O)OC[C@@H]1C/C=C(\C)CC1CC(C)C(=O)O1` (stereo not given in full), for which the Potency is 13 µM (active).

For `CC(=O)O[C@@H]1[C@@H](OC(C)=O)[C@H](C)O[C@@H](O[C@H]2[C@@H]3C=CO[C@@H](O[C@@H]4O[C@H](CO)[C@@H](O)[C@H](O)[C@H]4O)[C@@H]3[C@@]3(CO)O[C@@H]23)[C@@H]1OC(=O)/C=C/c1ccccc1`, the Potency was 6.11 µM (active).

On to `CC1=CC2/C=C(\C)CCC3OC(C)(C)OC3CCC(=O)C23C(=O)NC(CC(C)C)C3C1C` (stereo not given), for which the Potency is 7.96 µM (active).

For the compound `O=C1CCc2cc(S(=O)(=O)Nc3cccc(Cl)c3)ccc2N1`, the Potency was 16.4 µM (active).

As for `Cc1ccnc(NC(=O)C(C)c2cccc(C(=O)c3ccccc3)c2)c1` (stereo not given), the Potency was 23.1 µM (active).

Consider `Cc1c(OCc2cccc(-c3ccc(C(=O)O)cc3)c2)cc2c(c1C)C(=O)C(C1CCCC1)C2` (stereo not given), for which the Potency result is “inactive”.

`C[C@@H](Oc1cc(-n2cnc3ccc(OC4CCN(C)CC4)cc32)sc1C(N)=O)c1ccccc1Cl`: the Potency was 0.013 µM (active).

Take `CC(C)c1ccc(NC(=O)C(c2ccccc2)N(C)C(=O)Cc2c[nH]c3ccccc23)cc1` (stereo not given): the Potency is 18.4 µM (active).

With `O=C(O)/C=C/c1ccc(O)c(O[C@@H]2O[C@H](CO)[C@@H](O)[C@H](O)[C@H]2O)c1`, the Potency result is “inactive”.

Turning to `Cc1nc(Nc2n[nH]c3c2CN(C(=O)NC(CN(C)C)c2ccccc2)C3(C)C)c2sccc2n1` (stereo not given), the Potency is 0.0164 µM (active).

With `O=[N+]([O-])c1ccc(-[n+]2nc(-c3ccccc3)nn2-c2ccc(I)cc2)cc1`, the Potency entry was “inactive”.

On to `CC1CC(=O)C2=C(O1)OC1(C)CCC3C(C)(C)C4OC4C(=O)C3(C)C1C2` (stereo not given), for which the Potency entry is “inactive”.

Turning to `Cc1ccc(-n2nc(C(C)(C)C)cc2NC(=O)Nc2cc(COc3cccnc3)[nH]n2)cc1`, the Potency was 0.146 µM (active).

As for `N#CC(CCCN1CCC(O)(c2ccc(Cl)cc2)CC1)(c1ccccc1)c1ccccc1`, the Potency is 5.8 µM (active).

With `COc1ccc(NS(=O)(=O)c2sc3ccc(Cl)cc3c2C)cc1N1CCNCC1`, the Potency was 14.6 µM (active).

On to `CC1=C[C@@H]2[C@H]3[C@@H]4O[C@@](C)(CC[C@H]4O)[C@H]3CC(=O)[C@]23C(=O)N[C@@H](CC(C)C)[C@@H]3[C@@H]1C`, for which the Potency was 8.05 µM (active).

For `CN(C)c1ccc2c(c1)OC(N)=C(C#N)C2c1cccc(C(F)(F)F)c1` (stereo not given), the Potency was 0.184 µM (active).

Regarding `C=C[C@](C)(CC/C=C(\C)C(=O)O)O[C@@H]1OC[C@H](O)[C@H](O)[C@H]1O`, the Potency result was “inactive”.

In the case of `COc1ccc([C@@]2(O)c3c(ccc(CC=C(C)C)c3O)NC(=O)[C@@H]2OC)cc1`, the Potency was 14.3 µM (active).

With `CC1(C)C2CC[C@@]34CC(CC[C@H]3[C@]2(C)CC[C@@H]1O[C@@H]1O[C@H](CO)[C@@H](O)[C@H](O)[C@H]1O)[C@](C)(O)C4` (stereo not given in full), the Potency result was “inactive”.

On to `CCOc1ccc(Cc2nccc3cc(OCC)c(OCC)cc23)cc1OCC`, for which the Potency was 0.15 µM (active).

For the compound `C/C=C(\C)C(=O)OC1C2(O)CC3=C4CC(=O)OC(c5ccoc5)C4(C)CCC3C(C)(C2=O)C(C(OC(C)=O)C(=O)OC)C1(C)C` (stereo not given), the Potency was 4.85 µM (active).

For the compound `CNC(=O)COC(=O)NCCC1CCN(c2cccc(C)n2)CC1`, the Potency entry was “inactive”.

As to `C=C1C(=O)O[C@@H]2/C=C(/C)CC3C=C(C[C@H](OC(=O)/C(C)=C\C)[C@@H]12)C(=O)O3` (stereo not given in full), the Potency was 2.55 µM (active).
